For 106 molecules, max dye-equivalent concentration results are on record in PubChem BioAssay AID590 (National Center for Advancing Translational Sciences (NCATS), 2007).

About 6,500 (11%) of roughly 59,000 compounds were called active. Another 15% or so got no clear call; they are omitted. Rule as the data show it: active = max dye-equivalent concentration above about 10 nM; inconclusive = mostly about 1.1 nM to 9.6 nM; inactive = weaker than that. For the sample, actives were picked, then their nearest neighbours and some compounds at random.

This experiment in a line: qHTS Assay for Spectroscopic Profiling in A350 Spectral Region. As to conditions: Compound autofluorescence, 340/450 nm, Alexa 350 dye-equivalents; stronger effect = higher value.
As to `O=S(=O)(Nc1ccccc1N1CCOCC1)c1ccc(Cl)s1`, the max dye-equivalent concentration entry was “inactive”.

Turning to `COc1ccc(NC(=O)CN(C)S(=O)(=O)c2ccccc2)cc1OC`, the max dye-equivalent concentration result was “inactive”.

Regarding `Cc1ccc(OCC(=O)Nc2ccc(-c3nnc(-c4ccco4)o3)cc2)cc1`, the max dye-equivalent concentration entry is “inactive”.

With `N#Cc1c2c(c(N3CCN(CCO)CC3)n3c1nc1ccccc13)CCCC2`, the max dye-equivalent concentration was 23 nM (active).

Consider `CCOC(=O)N1CCN(CC(=O)c2ccc3c(c2)CCN3)CC1`, for which the max dye-equivalent concentration was 17 nM (active).

`Oc1c(CN2CCOCC2)ccc(CN2CCOCC2)c1O`: the max dye-equivalent concentration result was “inactive”.

On to `CCCc1[nH]nc2c1C(c1ccc(OC)c(Cn3nc(C)c(Br)c3C)c1)C(C#N)=C(N)O2` (stereo unspecified), for which the max dye-equivalent concentration entry is “inactive”.

As for `CCN(CC(=O)NCc1cccs1)c1nnnn1-c1ccccc1`, the max dye-equivalent concentration result is “inactive”.

For `O=C(Nc1ccncc1)c1c(F)cccc1F`, the max dye-equivalent concentration result is “inactive”.

As for `O=C1c2ccccc2C(=O)N1CCc1nn[nH]n1`, the max dye-equivalent concentration result was “inactive”.

Consider `COc1ccc(-c2ccnc(SCC(=O)N3CCOCC3)n2)cc1`, for which the max dye-equivalent concentration was 100 nM (active).

On to `CCCn1c(SCC(=O)Nc2cccc(C(=O)OCC)c2)nnc1-c1ccoc1C`, for which the max dye-equivalent concentration entry is “inactive”.

Consider `Cc1ccc(S(=O)(=O)NCc2cn3ccsc3n2)c(C)c1`, for which the max dye-equivalent concentration entry is “inactive”.

As for `Cn1c(=O)[nH]c(=O)c2c1nc(N1CCCCCC1)n2CC(=O)c1ccccc1`, the max dye-equivalent concentration entry is “inactive”.

Consider `CCOc1ccc(-c2nnn(CC(=O)N3CCN(c4ccc(OC)cc4)CC3)n2)cc1OCC`, for which the max dye-equivalent concentration entry is “inactive”.

In the case of `O=C(O)C1CC(=O)N(Cc2cccnc2)C1` (stereo unspecified), the max dye-equivalent concentration entry is “inactive”.

As to `CNC(=O)c1cc2c(ccc3ccccc32)oc1=N`, the max dye-equivalent concentration was 11000 nM (active).

For `COc1ccc(CNc2ncncc2-c2ccccc2C)c(OC)c1`, the max dye-equivalent concentration result is “inactive”.

For the molecule `CCCCC[C@H](O)CCCC(=O)O`, the max dye-equivalent concentration entry was “inactive”.

Consider `O=C(c1cc(C(F)(F)F)cc(C(F)(F)F)c1)N1CCC2(CCCN(c3ccccn3)C2)CC1`, for which the max dye-equivalent concentration entry was “inactive”.

As to `COCc1nc2ccccc2n1Cc1ccccc1Br`, the max dye-equivalent concentration result is “inactive”.

For the molecule `CCCCc1cc(=O)oc2cc(C)cc(OCc3nn[nH]n3)c12`, the max dye-equivalent concentration is 77 nM (active).

Consider `O=C(c1ccc2c(c1)OCCO2)C1CCN(S(=O)(=O)c2cccc(F)c2)CC1`, for which the max dye-equivalent concentration was 12 nM (active).

Turning to `Cc1cnc(CNc2cc(-c3c(C)noc3C)ncn2)cn1`, the max dye-equivalent concentration is 22 nM (active).

Regarding `CC[C@@H]1Cc2cc(O)ccc2C2=C1c1ccc(O)cc1C[C@H]2CC`, the max dye-equivalent concentration was 260 nM (active).

For the molecule `COc1ccccc1Nc1ncnc2c1oc1ccccc12`, the max dye-equivalent concentration was 84 nM (active).

As to `CSc1ccc(-c2c(C#N)c(N)nc3c2c(C)nn3-c2ccccc2)cc1`, the max dye-equivalent concentration was 360 nM (active).

As for `O=C(CN1CCN(c2ccc(F)cc2)CC1)Nc1cccc(C(F)(F)F)c1`, the max dye-equivalent concentration entry is “inactive”.

Consider `COc1ccc2oc(=O)c(C(=O)N3CCN(c4ccccc4F)CC3)cc2c1`, for which the max dye-equivalent concentration is 41 nM (active).

`CCOc1cccc(-n2nnnc2-c2ccc(OC)cc2)c1`: the max dye-equivalent concentration entry is “inactive”.

With `O=C(COc1ncnc2ccccc12)NC(=O)NCc1ccccc1`, the max dye-equivalent concentration entry was “inactive”.

In the case of `CCOC(=O)N1CCN(C(=O)c2ccc3nc4cc(Cl)ccc4c(=O)n3c2)CC1`, the max dye-equivalent concentration is 1300 nM (active).

Regarding `O=c1ccn(Cc2ccccc2Cl)cc1`, the max dye-equivalent concentration result is “inactive”.

As for `Cn1c(=O)cc(OCCCC(=O)N2CCN(c3ccccn3)CC2)c2ccccc21`, the max dye-equivalent concentration entry was “inactive”.

Consider `CCC(=O)Nc1cccc(NC(=O)CSc2nnnn2C2CCCC2)c1`, for which the max dye-equivalent concentration entry was “inactive”.

`O=c1[nH]c(CSc2ncc(-c3ccc(F)cc3)n2Cc2ccco2)nc2ccccc12`: the max dye-equivalent concentration result was “inactive”.

On to `Cc1cc(C(=O)CC#N)c(C)n1CC(F)(F)F`, for which the max dye-equivalent concentration entry is “inactive”.

For the molecule `O=C(OCc1nnc(-c2ccccc2)o1)c1ccc2c(c1)C(=O)N(CCc1ccccc1)C2=O`, the max dye-equivalent concentration entry was “inactive”.

Turning to `c1nc(COc2nsnc2N2CCOCC2)cs1`, the max dye-equivalent concentration entry is “inactive”.

On to `COC(=O)C1=C(N)Oc2cc(C)oc(=O)c2C1c1cccnc1` (stereo unspecified), for which the max dye-equivalent concentration entry was “inactive”.

With `CC(C)C(C(=O)NC1CCCCC1)N(CC1CCCO1)C(=O)CNS(=O)(=O)c1ccc(F)cc1` (stereo unspecified), the max dye-equivalent concentration entry was “inactive”.

With `CC(=O)Oc1ccc2c(C)c(CC(C)O)c(=O)oc2c1` (stereo unspecified), the max dye-equivalent concentration is 21000 nM (active).

Turning to `CC1=C(C(=O)Nc2ccccc2)C(c2cccs2)C(C#N)=C(SCC#N)N1` (stereo unspecified), the max dye-equivalent concentration result was “inactive”.

As for `CC1(C)Cc2c(C#N)c(SCc3nc4ccccc4[nH]3)nc(N3CCOCC3)c2CO1`, the max dye-equivalent concentration is 23 nM (active).

Turning to `Cc1cc(N2CCN(Cc3ccc4c(c3)OCO4)CC2)n2ncnc2n1`, the max dye-equivalent concentration entry was “inactive”.

With `c1csc(CN2CCN(Cc3cccs3)C2c2cccs2)c1`, the max dye-equivalent concentration result was “inactive”.

Take `Cc1ccc(OCc2nc(C#N)c(N3CCCC3)o2)cc1`: the max dye-equivalent concentration entry was “inactive”.

Take `c1ccc(-c2[nH]ncc2-c2nc3ccccc3[nH]2)cc1`: the max dye-equivalent concentration entry is “inactive”.

In the case of `Cc1ccc(Oc2ccc(N)cc2)cc1`, the max dye-equivalent concentration result was “inactive”.

With `CN(C)c1ccc(NC(=O)c2ccncc2)c2ccccc12`, the max dye-equivalent concentration result is “inactive”.

In the case of `COc1ccc(S(=O)(=O)N2CCN(c3ncnc4c(-c5ccccc5)nsc34)CC2)cc1`, the max dye-equivalent concentration was 120 nM (active).

Take `CCc1nnc(NC(=O)C2CCCN2S(=O)(=O)c2ccccc2)s1` (stereo unspecified): the max dye-equivalent concentration is 16 nM (active).

Regarding `CCCCC(=O)N1CC2(C)CN(C(=O)CCCC)CC(C)(C1)C2=O`, the max dye-equivalent concentration entry was “inactive”.

With `CCN1C(=O)/C(=C2\SC(N3CCCCC3)=NC2=O)c2ccccc21`, the max dye-equivalent concentration was 17 nM (active).

Take `CCC(CC)C(=O)Nc1cc(C(=O)OC)cc(C(=O)OC)c1`: the max dye-equivalent concentration result is “inactive”.

For the molecule `CCCn1c(SCC(N)=O)nnc1C(C)C`, the max dye-equivalent concentration result was “inactive”.

In the case of `Cc1cccc(OCc2nnc(SCn3nnc4ccccc4c3=O)o2)c1`, the max dye-equivalent concentration entry is “inactive”.

As to `Oc1c(Br)cc(CN(Cc2cc(Br)c(O)c(Br)c2)C2CCCCC2)cc1Br`, the max dye-equivalent concentration entry was “inactive”.

Take `COc1ccccc1N1CCN(C(=O)c2ccc(S(=O)(=O)N3CCCCC3)cc2)CC1`: the max dye-equivalent concentration result is “inactive”.

With `CC(C)c1nc(-c2ccccn2)no1`, the max dye-equivalent concentration entry is “inactive”.

Regarding `Brc1ccc(Nc2c3c(nc4ncnn24)CCC3)cc1`, the max dye-equivalent concentration entry was “inactive”.

Regarding `CCCCNC(=O)c1ccccc1NC(=O)c1ccccc1N(C)S(C)(=O)=O`, the max dye-equivalent concentration result was “inactive”.

Consider `CCOc1ccc2[nH]c(=O)c(CN(Cc3nnnn3CCc3ccccc3)CC3CCCO3)cc2c1` (stereo unspecified), for which the max dye-equivalent concentration is 76 nM (active).

As to `CCOC(=O)c1ccc(NC(=O)CSc2ncccn2)cc1`, the max dye-equivalent concentration result was “inactive”.

Turning to `Cc1ccc(C(=O)NCC(=O)O)cc1S(=O)(=O)N1CCCCC1`, the max dye-equivalent concentration entry was “inactive”.

`c1ccc(CNc2ncncc2-c2cccnc2)cc1`: the max dye-equivalent concentration result was “inactive”.

Turning to `CCOC(=O)c1c(N)c(C#N)nn1-c1ccccc1C(=O)OC`, the max dye-equivalent concentration result is “inactive”.

As for `Cc1cc(=O)cc(C)[nH]1`, the max dye-equivalent concentration result was “inactive”.

Take `CN(Cc1ccccc1)Cc1ccccc1F`: the max dye-equivalent concentration result was “inactive”.

For `CN(C)C(=O)c1ccc(-c2cncnc2Nc2ccccc2)cc1`, the max dye-equivalent concentration entry was “inactive”.

`CCOC(=O)N1CCN(C(=O)C2CCN(c3ncnc4c3sc3cccc(F)c34)CC2)CC1`: the max dye-equivalent concentration is 18 nM (active).

`O=C(O)CCCc1ccccc1`: the max dye-equivalent concentration result was “inactive”.

With `CN1CCN(CC(=O)C23CC4CC(CC(C4)C2)C3)CC1`, the max dye-equivalent concentration result is “inactive”.

As to `Fc1ccccc1OCCCCn1cncn1`, the max dye-equivalent concentration result is “inactive”.

As for `CCn1c(COc2cccc(OC)c2)nnc1SCC(=O)N1CCOCC1`, the max dye-equivalent concentration result was “inactive”.

With `COC(=O)[C@@H](NC(=O)NCc1cccc(OC)c1)C(C)C`, the max dye-equivalent concentration result was “inactive”.

Regarding `O=C(c1cccc2ccccc12)N1CCN(c2ccccc2F)CC1`, the max dye-equivalent concentration entry was “inactive”.

`O/N=C(\c1ccc2c(c1)OCCO2)C1CCCCC1`: the max dye-equivalent concentration result was “inactive”.

With `Cc1ccc(-n2nc(-c3ccco3)cc2C(=O)NCc2cccnc2)cc1`, the max dye-equivalent concentration entry was “inactive”.

In the case of `O=C(O)C1CCN(c2ncnc3ccc(-c4ccccc4C(F)(F)F)cc23)CC1`, the max dye-equivalent concentration entry was “inactive”.

For `CC(C)=C(NC(=O)c1ccco1)C(=O)NCCc1nc2ccccc2[nH]1`, the max dye-equivalent concentration entry is “inactive”.

For `CN1c2ccccc2-c2nc3ccccc3n2C1c1ccco1` (stereo unspecified), the max dye-equivalent concentration was 3400 nM (active).

For the molecule `OCCN1CCN(CC/C=C2\c3ccccc3Sc3ccc(C(F)(F)F)cc32)CC1`, the max dye-equivalent concentration result was “inactive”.

`CC1(C)C2CCC1(C)C(OC(=O)CCn1ccnc1)C2` (stereo unspecified): the max dye-equivalent concentration result is “inactive”.

Regarding `Cn1c(SCC(=O)Nc2cccc(NC(=O)c3cccs3)c2)nnc1-c1ccncc1`, the max dye-equivalent concentration result was “inactive”.

With `CS(=O)(=O)N(CC(=O)N1CCN(c2cccc(Cl)c2)CC1)c1ccccc1`, the max dye-equivalent concentration entry is “inactive”.

For the molecule `CCn1c(Cc2ccccc2)nnc1SCC(=O)Nc1ccccc1`, the max dye-equivalent concentration entry was “inactive”.

As to `COCCNC(=O)C(c1ccc(C)o1)N(Cc1cccs1)C(=O)c1snc(C(N)=O)c1N` (stereo unspecified), the max dye-equivalent concentration was 88 nM (active).

Regarding `Cc1ccc2c(CSc3nncs3)cc(=O)oc2c1`, the max dye-equivalent concentration result was “inactive”.

As to `COc1ccccc1N1CCN(Cc2nnnn2CCc2ccccc2)CC1`, the max dye-equivalent concentration entry is “inactive”.

Take `COc1c(C(=O)N2CCCC2)ccc2ccccc12`: the max dye-equivalent concentration entry is “inactive”.

Regarding `COC(=O)c1ccc(C2NC(=O)NC(C)=C2C(=O)N(C)C)cc1` (stereo unspecified), the max dye-equivalent concentration entry is “inactive”.

As to `Cc1c(-c2nn(C)c(=O)c3ccccc23)oc2ccc(F)cc2c1=O`, the max dye-equivalent concentration entry was “inactive”.

In the case of `CCOC(=O)CNC(=O)CSc1nnc(-c2cccc(OC)c2)n1CC`, the max dye-equivalent concentration entry is “inactive”.

In the case of `O=C(CN1C2CCC1CC(NC(=O)C1CC1)C2)NCc1ccccc1` (stereo unspecified), the max dye-equivalent concentration result is “inactive”.

As to `CSCCC(NC(=O)C1CCC(C)CC1)C(=O)NCc1ccco1` (stereo unspecified), the max dye-equivalent concentration result was “inactive”.

For the molecule `CC(=O)Nc1cccc2c1[n+]([O-])c(C)c(C)[n+]2[O-]`, the max dye-equivalent concentration entry is “inactive”.

As to `CCOC(=O)c1c(C)[nH]c(C(=O)COc2ccc3c(c2)OCO3)c1C`, the max dye-equivalent concentration entry is “inactive”.

Regarding `CCCNS(=O)(=O)c1ccc(CCC(=O)NCc2cccnc2)cc1`, the max dye-equivalent concentration result was “inactive”.

With `Cc1cccc(N2CCN(C(=O)C3CCN(S(=O)(=O)c4cnc[nH]4)CC3)CC2)c1C`, the max dye-equivalent concentration result was “inactive”.

`CCCN1CCN(CCCNC(=O)CN2C(=O)COc3ccccc32)CC1`: the max dye-equivalent concentration result was “inactive”.

With `Cn1c(=O)c2c(nc(NCCc3ccccc3)n2Cc2ccccc2)n(C)c1=O`, the max dye-equivalent concentration entry was “inactive”.

On to `Cc1cn(C2C=CC(CO)O2)c(=O)[nH]c1=O` (stereo unspecified), for which the max dye-equivalent concentration entry was “inactive”.

Turning to `COc1ccc(CCn2c(=N)c(C(=O)NCc3ccco3)cc3c(=O)n4cccc(C)c4nc32)cc1`, the max dye-equivalent concentration was 15 nM (active).

As to `CCOC(=O)c1[nH]c2ccc(C)cc2c1N=C(C)N(C)C`, the max dye-equivalent concentration was 29 nM (active).

On to `Cn1cc(-c2nc3cnc(N4CCNCC4)nc3n(CCc3ccccc3)c2=O)c2ccccc21`, for which the max dye-equivalent concentration result is “inactive”.
